This is part of a sample that, as a whole, favours compounds with a hit. Of some 83,000 tested, about 20% had one in any assay.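 Percent growth is the endpoint: 0 to 100 indicates growth inhibition (40 means 60% inhibition), 0 means no net growth, and negative values indicate cell death.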 A number with no mark means an inactive call. The source made the active and inactive calls. Rule for the calls: active = growth percent below 10; inactive = the rest.

Common to all, as to test: NCI-60 one-dose screen, 48 h (100 = growth as untreated, 0 = no growth, -100 = all killed)
Holding throughout (settings): 10 µM unless noted

For test [1], the system named is SK-MEL-2 melanoma.
The subject of test [2] is EKVX NSCLC.
Test [3] relates to SN12C renal.
In test [4] the test system is UO-31 renal.
For test [5], the system named is TK-10 renal.
Test [6] concerns ACHN renal.
Test [7] relates to A498 renal.
For test [8], the system named is CCRF-CEM leukemia.
For test [9], the system named is MOLT-4 leukemia.
Test [10] has as its system SR leukemia.
Test [11] relates to OVCAR-8 ovarian.
The subject of test [12] is OVCAR-5 ovarian.
Test [13] concerns OVCAR-4 ovarian.
In test [14] the test system is SK-OV-3 ovarian.
In test [15] the test system is IGROV1 ovarian.
Test [16] has as its system OVCAR-3 ovarian.
The subject of test [17] is HS 578T breast.
The subject of test [18] is NCI/ADR-RES ovarian.
Test [19] relates to RPMI-8226 leukemia.
The subject of test [20] is CAKI-1 renal.

Consider `CCOC(=O)C1=C(C)NC(SCc2nnc(-c3ccc(Cl)cc3)o2)=NC1c1ccc(Cl)cc1Cl` (configuration not stated), for which the growth is 60.3% in test [1]; 77.2% in test [2]; 65.4% in test [3]; 37.2% in [4]; 79.4% in test [5]; 57.7% in [6]. For the same molecule, the growth in test [7] is 77.7%; in test [8], 27.4%; in test [9], 11.3%; in test [10], 37.9%; in test [11], 54.2%; in test [12] it was 89%. Also, the growth in test [13] was 52.7%; in test [14] it was 90.3%; in [15], 43.9%; in [16] it was 62.8%; in [17], 67.1%; in test [18], 54.6%.

Consider `Clc1ccc(-c2cn(-c3ccccc3)c(-c3ccccc3)n2)cc1`, for which the growth was 110% in test [1]; 84.5% in [2]; 95.9% in test [3]; 67.8% in [4]; 92.4% in test [5]; 94.6% in test [6]. For the same molecule, the growth in test [7] was 88.4%; in test [9], 7.71% (active); in test [10], -19.6% (active); in test [19] it was -54.6% (active); in test [11], 90.7%; in test [12], 90%. In addition, the growth was 88.1% in test [13]; 102% in test [14]; 48% in test [15]; 80% in test [16]; 93.4% in [18].

Take `O=[N+]([O-])c1ccc(-c2cc3c(Nc4ccc(OCc5cccc(Cl)c5)c(Cl)c4)ncnc3s2)cc1`: the growth in test [1] was 79.4%; in test [2] it was 68.4%; in test [3], 85.1%; in [4], 59.9%; in test [5], 70.1%; in [6], 63.3%. Further, the growth in [7] was 72.3%; in test [8] it was 52.2%; in test [9], 47.5%; in [10] it was 48.9%; in [11] it was 53.4%; in test [12], 88.2%. The growth was 41.1% in test [13]; 58.5% in test [14]; 76.8% in [15]; 26.7% in [16]; 82.1% in test [17]; 68.1% in [18].

In the case of `CC(C)OC(=O)NNC(=O)c1ccncc1`, the growth in test [1] is 84.4%; in test [2] it was 106%; in test [3] it was 100%; in test [4], 77.8%; in test [5], 103%; in [20], 94.4%. The growth is 119% in [7]; 132% in test [8]; 102% in [9]; 104% in test [10]; 99.1% in [11]; 98.5% in test [12]. Moreover, the growth in test [13] was 101%; in [14], 106%; in test [15], 98%; in test [16] it was 93.4%; in test [17] it was 106%; in [18], 109%.

For `Cc1cc(NS(=O)(=O)c2ccccc2)c(OS(=O)(=O)c2ccccc2)cc1C`, the growth in test [1] was 118%; in test [2], 104%; in test [3], 94%; in test [4], 73.6%; in [5], 119%; in [20], 109%. Also, the growth in [7] was 89.2%; in test [8] it was 97.5%; in [9] it was 88.5%; in test [10] it was 94.6%; in test [19], 84.1%; in test [11], 95.1%. In addition, the growth is 114% in [12]; 106% in [13]; 108% in test [14]; 122% in [15]; 110% in test [16]; 102% in test [18].

As for `NC(=Nc1ccc(N)cc1)C(N)=Nc1ccc(N)cc1`, the growth in test [1] is -7.4% (active); in [2] it was 107%; in [3], 104%; in [4], 92.9%; in test [5], 87.3%; in test [6], 93.4%. In addition, the growth was 91.3% in [7]; 124% in test [9]; 134% in test [10]; 85.3% in test [11]; 105% in test [12]; 101% in test [13]. Further, the growth in test [14] is 126%; in test [15] it was 84.7%; in [16], 94.1%; in test [17], 114%; in test [18], 99.6%.

Take `OCCCCc1nccc2c1[nH]c1ccccc12`: the growth in test [1] was 121%; in test [2] it was 94.8%; in test [3] it was 103%; in test [4], 95.1%; in test [5], 67.9%; in test [6], 98.7%. Further, the growth was 112% in [7]; 119% in test [9]; 140% in test [10]; 102% in [11]; 98.4% in test [12]; 89.6% in test [13]. Also, the growth is 112% in test [14]; 81.9% in test [15]; 105% in test [16]; 106% in test [17]; 108% in [18].

Take `O=C1CC(c2ccc3c(c2)OCO3)Nc2cc3c(cc21)OCO3` (configuration not stated): the growth in test [1] is 11.7%; in test [2], 36.2%; in [3] it was 22.7%; in test [4] it was 52.6%; in test [5], 34.6%; in test [20], 43.4%. Also, the growth in test [7] is -17.4% (active); in test [8], 9.73% (active); in test [9], 26%; in test [10] it was 7.67% (active); in test [19], 16.5%; in [11], 12.7%. Moreover, the growth in test [12] was 44.7%; in test [13], 49.9%; in test [15], 50.4%; in test [16] it was -5.26% (active); in test [17] it was 19.5%; in test [18], 13.5%.

Consider `CCN(CC)CCCNC(=O)c1ccc(N)cc1`, for which the growth was 99% in test [1]; 104% in test [2]; 103% in [3]; 78.8% in test [4]; 97.8% in test [5]; 107% in [20]. Moreover, the growth in test [7] is 66.3%; in [8] it was -34.9% (active); in test [9], 85.3%; in [10] it was 86.6%; in test [19] it was 105%; in test [11], 106%. Besides, the growth in [12] is 97.1%; in test [13] it was 114%; in test [14], 112%; in test [15] it was 100%; in [16], 111%; in test [17] it was 99.2%. Moreover, the growth in test [18] was 102%.

On to `C[C@@H]1CC[C@@H]2[C@@H]1[C@H](OC(=O)/C=C/c1ccccc1)[C@]1(CCCOCCOCCOCCOC(=O)CCCC[C@@H]3SC[C@@H]4NC(=O)N[C@@H]43)C[C@@H](OC(=O)CO)[C@@]2(C)O1`, for which the growth in test [1] is 108%; in test [2] it was 101%; in [3], 106%; in test [4], 83.1%; in test [5], 99%; in test [20] it was 91.5%. The growth in test [7] is 97.1%; in test [8] it was 98.2%; in [9] it was 97.9%; in [10] it was 88.3%; in test [19] it was 112%; in test [11], 113%. The growth in test [12] was 101%; in test [13], 95.7%; in test [14], 102%; in test [15] it was 107%; in [16], 104%; in test [17], 99.5%. For the same molecule, in test [18], the growth is 105%.

For the molecule `N#Cc1cnn2c(-c3ccc(Cl)cc3)nc(NC3CC3)nc12`, the growth was 99.8% in test [1]; 75.9% in [2]; 98.9% in test [3]; 69.2% in [4]; 94.2% in test [5]; 96.8% in [6]. The growth was 84.5% in test [7]; 95.7% in test [8]; 80.1% in test [9]; 86.1% in [10]; 102% in test [11]; 93.9% in test [12]. Moreover, the growth in [13] was 87.2%; in test [14] it was 107%; in test [15], 89.4%; in test [16], 101%; in test [17] it was 101%; in [18], 98.8%.

`NS(=O)(=O)c1cn(-c2ncnc3nc[nH]c23)ccc1=O`: the growth in test [1] was 95.4%; in test [2] it was 97.8%; in test [3], 92.4%; in [4], 78.2%; in [5], 94.5%; in test [6], 99.2%. In addition, the growth in test [7] was 89.1%; in [9] it was 99.5%; in test [10], 132%; in test [19] it was 74.7%; in test [11] it was 107%; in [12] it was 93.1%. Moreover, the growth in test [13] was 95.1%; in [14] it was 82.2%; in [15], 97.2%; in [16], 103%; in test [17], 102%; in test [18], 105%.

With `O=C(Oc1ccc[nH]c1=O)c1cc([N+](=O)[O-])cc([N+](=O)[O-])c1`, the growth in [1] was -11.5% (active); in [2], 112%; in test [3] it was 107%; in [4], 96.7%; in test [5], 90.3%; in test [6], 107%. Besides, the growth in test [7] is 108%; in test [9] it was 135%; in test [11], 93.6%; in [12], 106%; in test [13] it was 110%; in [14], 116%. Further, the growth was 162% in [15], 113% in test [16], 124% in [17] and 114% in [18].

`CCCCCCCCCCCCCCCCCC1=NCCN1C(=O)OCCO`: the growth in test [1] is 76.8%; in [2], 83.4%; in test [3], 32.7%; in test [4], 29.5%; in test [5], -65.4% (active); in [6], 38.4%. In addition, the growth in [7] is 89.1%; in test [8] it was -2.98% (active); in test [9], 8.42% (active); in test [10] it was -10.5% (active); in test [11] it was 19.3%; in [12], 68.1%. In addition, the growth in [13] is 28.2%; in test [14], 61.7%; in test [15], -35.3% (active); in [16], 76%; in test [17] it was 11.6%; in test [18], 51.4%.

`CN(C)CCn1cc(-c2ccc3c(Nc4ccc(CC(=O)Nc5cccc(F)c5)cc4)ncnc3c2)cn1`: the growth in test [1] was 37.2% [30 µM]; in test [2] it was -34.7% [30 µM] (active); in test [3], -91.4% [30 µM] (active); in test [4], -60% [30 µM] (active); in [5], -58.5% [30 µM] (active); in test [20] it was -15.8% [30 µM] (active). Also, the growth is 59.5% [30 µM] in test [7]; -19.3% [30 µM] (active) in test [8]; -30.6% [30 µM] (active) in [9]; -20% [30 µM] (active) in test [10]; -29.2% [30 µM] (active) in test [11]; -91.8% [30 µM] (active) in test [12]. The growth in test [13] is -76.5% [30 µM] (active); in test [14], -26.4% [30 µM] (active); in test [15] it was -65.3% [30 µM] (active); in test [16], -78% [30 µM] (active); in test [17], -48.7% [30 µM] (active); in [18], 52.4% [30 µM].
